Hits are enriched below; roughly 19% of the tested compounds scored in any of these assays.
TDP1 cell noCPT: qHTS for Inhibitors of human tyrosyl-DNA phosphodiesterase 1 (TDP1): qHTS in cells in absence of CPT; hit rate 15% among 420,000; Potency, µM (doses to about 46.2 µM), inactives show top-dose activity change, negative = growth inhibition, hits mostly inhibitors; DT40 Tdp1-/- hTDP1 cells, no CPT, ATP luminescence, 48 h; note: nearly all actives have a fitted effect of over 55% in size
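Camptothecin absent (DMSO only). Human TDP1-complemented DT40 knockout cells, 400 cells/well, 37 °C for minimum 48 hr; ATP measured via CellTiter-Glo, 30 min dark incubation, luminescence.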
KB-V1 MDR tox: kills drug-selected multidrug resistant KB-V1 cells. KB-V1 MDR cells viability, CellTiter-Glo, 72 h. Potency, µM (series often up to 46.1 µM), most hits filed as cytotoxic. hit rate 3.4% among 400,000. AID 1347076; note: nearly all actives have a fitted effect of over 60% in size
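Cells of the MDR subline KB-V1 are plated, dosed with compound at multiple concentrations, and incubated 72 h at 37 degrees C; CellTiter-Glo is then added and luminescence read after 10 min.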
HT1080-NT tox: kills 2HG-producing HT-1080-NT fibrosarcoma cells; HT-1080-NT fibrosarcoma viability, CellTiter-Glo ATP luminescence, 48 h; Potency, µM (highest dose often 46.1 µM), inactives show at the highest dose activity, negative = less viability, hits mostly cytotoxic; hit rate 1.6% among 360,000; AID 686970;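 note: NT is the 2HG producing partner of a matched IDH1 knockdown line; 0% = DMSO-treated cells and -100% = media-only wells without cells; nearly all actives have a fitted effect of over 55% in size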
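Read-out is CellTiter-Glo luminescence after 10 minutes at room temperature, following 48 hours' compound treatment of HT-1080-NT cells (750 cells/well, RPMI, 5% FBS, 37 degrees C).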
HT1080 IDH1KD tx: HT-1080 IDH1 knockdown cell toxicity (counter line). HT-1080 IDH1 knockdown viability, ATP luminescence, 48 h. hit rate 2% among 360,000. Potency, µM (highest dose often 46.1 µM), without a hit: top-dose activity, negative = toxicity, usual class: cytotoxic;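 note: 0% = DMSO wells and -100% = cell-free medium wells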
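Luminescent ATP read-out (CellTiter-Glo, 10 min at room temperature) after 48 h compound exposure at 37 °C gave viability of IDH1-knockdown HT-1080 cells. Activity was normalised to DMSO and cell-free wells, then fitted as concentration-response curves.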
KB-3-1 tox: kills parental KB-3-1 adenocarcinoma cells. Potency, µM (highest dose often 46.1 µM), usual class: cytotoxic. hit rate 1.4% among 400,000. KB-3-1 viability, CellTiter-Glo ATP luminescence, 72 h; note: nearly all actives have a fitted effect of over 60% in size
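72 h, 37 °C compound treatment of KB-3-1 parental cells; CellTiter-Glo added, 10 min, luminescence read. Data corrected against DMSO-only plates and normalized before curve fitting.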
TDP1 cell CPT: DT40-hTDP1 cell growth loss with CPT | chicken DT40 Tdp1-/-;hTDP1 cells + 20 nM CPT, ATP luminescence, 48 h | Potency, µM (doses to about 46.2 µM), for inactives: at the highest dose activity change, negative = growth inhibition, hits mostly inhibitors | hit rate 12% among 420,000 | AID 686979; note: nearly all actives have a fitted effect of over 55% in size
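Cell growth measured by CellTiter-Glo luminescence after a minimum 48 h, 37 C compound exposure with 20 nM CPT in Tdp1-knockout DT40 cells stably expressing hTDP1, seeded 400/well; qHTS titration format.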
* marks the source's active call; other numbers are inactive results; i = inactive; ? = inconclusive; / = no result shown; [ ] = remark or other dose. Calls come from the whole dose curve; as a rule, active = well fitted curve in the direction sought with a large enough effect; inconclusive = small, poorly fitted or top-dose-only effect, or another doubt; inactive = no such curve, though single readings can be large; an effect the other way counts as inactive or inconclusive. Unless noted, % is set by controls: 0 for no effect and ±100 for the full control effect; potency is the fitted concentration of half-maximal effect.

SMILES | TDP1 cell noCPT | KB-V1 MDR tox | HT1080-NT tox | HT1080 IDH1KD tx | KB-3-1 tox | TDP1 cell CPT
COc1ccc(N2COC3c4cccc5cccc(c45)C32)cc1 (configuration not stated) | 8.2µM* | i | 4% | 4% | i | 5.8µM*
CCOc1cccc2cc(-c3nc4ccc(C(=O)O)cc4[nH]3)c(=O)oc12 | -23% | / | / | / | / | 5%
CCc1cc2c3c([nH]c2cc1S(=O)(=O)N1CCC2(CC1)OCCO2)CCCC3=O | 16µM* | i | -15% | -15% | i | 23µM*
CSc1nsc(SC)c1-c1ccc(Cl)cc1 | -9% | i | 3% | -1% | i | -24%
Cc1cc(C)c(Cn2cnc3ccccc32)c(C)c1 | -19% | i | -15% | -5% | i | -25%
O=C(Nc1ccccc1)OC[C@@H]1C=CS(=O)(=O)N1Cc1ccc(Br)cc1 | ? | i | ? | ? | i | ?
Cc1cc(C)cc(NC(c2cccc(Cl)c2)c2nnc(-c3ccccc3)o2)c1 (configuration not stated) | ? | i | / | / | i | -27%
CCn1cc(CN2CCCC(C(=O)c3ccc(-c4ccccc4)cc3)C2)cn1 (configuration not stated) | 26µM* | i | ? | 23µM* | ? | ?
CC(=O)Nc1ccc(S[C@@H](CCN2CC[C@H](O)CCC2=O)c2ccccc2)cc1 | 2% | i | -3% | -6% | i | -24%
CCOC(=O)c1sc2nc(C)nc(NCc3ccc(F)cc3)c2c1C | 26µM* | i | 18µM* | 21µM* | i | 26µM*
CN1CCC(CC(C(=O)N2CCCC2)(c2ccccc2)c2ccccc2)C1 (configuration not stated) | ? | i | -14% | -12% | i | 23µM*
Cc1noc(C)c1CCC(=O)Nc1c(C(C)C)cccc1C(C)C | -20% | 15µM* | 0% | -1% | i | -13%
CN(C)c1ncnc2ccc(-c3ccoc3)cc12 | ? | / | / | / | / | 18µM*
Cc1ccc(-n2c(SCC(=O)N3CC(=O)Nc4ccccc43)nc3ccccc3c2=O)cc1C | -25% | i | -24% | -27% | ? | ?
CCn1ccc2c(OCC(=O)Nc3ccccc3C)cccc2c1=O | 12µM* | i | / | / | ? | 15µM*
CC(=O)c1ccc(-c2nc3c4ccccc4ccn3c2C(C)=O)o1 | -9% | 7.3µM* | 16% | 16% | ? | 5%
Cc1ccc(NC(=O)COC(=O)C2COc3ccccc3O2)cc1 (configuration not stated) | 21% | ? | 10% | 0% | i | -2%
Cc1nn(C)cc1C(C)NCc1c(C(=O)N2CCCCCCC2)nc2ccc(Cl)cn12 (configuration not stated) | -23% | i | 9% | 2% | i | -3%
O=C(CSCc1ccc(Cl)cc1)N1CCOCC1 | -8% | i | 12% | 2% | i | -5%
Cc1ccc(C)c(N2CCN(C(=O)C(CC(C)C)NS(=O)(=O)c3ccc4nc(C)sc4c3)CC2)c1 (configuration not stated) | 16µM* | ? | / | / | i | ?
COc1ccc2oc(-c3ccc(C)c(NC(=O)c4cccnc4)c3)nc2c1 | 1% | ? | / | / | i | -14%
CCOC(=O)c1cnc2c(OC)cccc2c1NCc1cccnc1 | -5% | i | -7% | -3% | ? | -5%
Cc1ccccc1Nc1nc(N)nc(CN2CCN(C(=O)c3ccccc3)CC2)n1 | 3% | i | -15% | -2% | i | -7%
Nc1nc2c(ncn2[C@@H]2O[C@H](CO)[C@@H](O)[C@H]2O)c(=O)[nH]1 | 4% | / | / | / | / | 18%
COC(=O)c1ccccc1-c1cc(C)cc2c1OC(CNC(=O)c1cc(C)on1)C2 (configuration not stated) | ? | / | / | / | / | -9%[9.04 µM]
SMILES | TDP1 cell noCPT | KB-V1 MDR tox | HT1080-NT tox | HT1080 IDH1KD tx | KB-3-1 tox | TDP1 cell CPT
CCCCN(C)CCCNC(=O)C1CCN(c2nc3ccc(CC)cc3s2)CC1 | 5.8µM* | i | / | / | i | 6.5µM*
c1cc(CN2CCCCC2)cc(OCCCNc2nc3ccccc3s2)c1 | 12µM* | ? | ? | ? | i | 18µM*
CCCn1c(=S)[nH]c2cc(C(=O)N3CCN(c4ccc(F)cc4)CC3)ccc2c1=O | -8% | i | 4% | 0% | i | ?
COc1cccc(NC(=O)CSc2nc3c(c(=O)n2C)SC(C)C3)c1 (configuration not stated) | ? | i | 0% | -1% | i | ?
Cc1cc(NC(=O)c2cncc(Br)c2)ccc1NC(=O)c1cc2ccccc2o1 | 8.2µM* | ? | -6% | -14% | ? | 13µM*
CCNC(=O)c1c(NC(=O)c2cc(-c3cc(C)cc(C)c3O)n[nH]2)sc2c1CCCC2 | 5.8µM* | i | -1% | 8% | i | ?
CN(C)S(=O)(=O)c1cccc(NC(=O)COc2cccc3ccccc23)c1 | -15% | i | -1% | 0% | i | -26%
Cn1c(SCC(=O)O)nnc1-c1cccc(NC(=O)c2cccc3ccccc23)c1 | 10% | i | 1% | 5% | i | 16%
CCOC(=O)C1C(=O)CC(C)(O)C(C(=O)OCC)C1c1ccc([N+](=O)[O-])cc1 (configuration not stated) | -5% | ? | -6% | -2% | i | -18%
CC1CC(CC(=O)Nc2nc(-c3ccccc3)cs2)C(=O)O1 (configuration not stated) | ? | ? | 0% | 8% | i | 1%
COc1ccc(-c2nc3cnc(OCc4ccccc4)nc3n(CCC#N)c2=O)cc1 | 20% | / | / | / | / | 16%
COc1cc(C(C[N+](=O)[O-])c2c(C)cc3ccccn23)ccc1O (configuration not stated) | 13µM* | ? | ? | 9.2µM* | ? | 8.2µM*
COc1ccccc1OCCC(=O)N1CCN(c2ccccc2OC)CC1 | ? | i | -6% | -15% | i | ?
CCC(=O)N1Cc2cc(C(=O)Nc3nccs3)nc(-c3cccc(-c4ccccc4OC)c3)c2[C@H]1CCO | 16µM* | ? | ? | ? | i | ?
COc1ccc(CNC(=O)C2CCN(S(=O)(=O)N3CCC(C)CC3)CC2)c(OC)c1 | ? | ? | 5% | -2% | i | ?
Cc1ccc(C)c(N2CCN(C(=O)CS(=O)(=O)c3cccc4nsnc34)CC2)c1 | ? | i | / | / | i | ?
COc1ccc(CCCNC(=O)C2Cc3c(-c4cccc(NC(C)=O)c4)ccnc3O2)cc1 (configuration not stated) | 3.7µM* | ? | ? | ? | 6.5µM* | 5.8µM*
COc1ccc2c(c1)CC/C(=C\c1ccc(OC)c(Cn3cccn3)c1)C2=O | 26µM* | i | -1% | -9% | ? | 18µM*

High-throughput results deposited in PubChem BioAssay by National Center for Advancing Translational Sciences (NCATS).
